Target: ETFB
Test: pooled miR-30 sensor sort-seq; sequence = guide strand
Conditions: shRNA

Going from TTTCAACTTGTCCCCCTCCAGC to TTGGCTTTCATGATGTTGGGCA, the sensor-assay potency score (higher = more potent) rises from -1.21 to 0.503.

Compared with TCCGTGACCACACCGGTCCTGT, TTGGGCAGCGTGGCGTAGCGGG is higher in sensor-assay potency score (higher = more potent): -1.31 for the first, -1.13 for the second.

First: AAGCGTTCTGCTTCTGCTGGGG
Second: ACAGTCATCATCGATGGCCTGT
The sensor-assay potency score (higher = more potent) of the first is higher: -0.0454 for the first, -0.63 for the second.

Compared with TCGATCTTCTTCTTCTTGGCTT, ATCACCTCGATCTTCTTCTTCT is lower in sensor-assay potency score (higher = more potent): -0.249 for the first, -0.543 for the second.

Compared with TTGATCACCTCGATCTTCTTCT, ACACTGATCACAGAGAGCTTGG is lower in sensor-assay potency score (higher = more potent): 0.521 for the first, -0.751 for the second.

Going from AAGAAATCCAGCTGTCATCTGC to TCGTCTCCTGGCACTGTGCAGG, the sensor-assay potency score (higher = more potent) falls from 0.386 to -1.37.

Going from TCTGGTTACAGTCATCATCGAT to TCAGCTGTCACCACAGCTGGCA, the sensor-assay potency score (higher = more potent) rises from -0.57 to -0.558.

Going from TCCACTTTCAACTTGTCCCCCT to TTCATGGAGTGCTTCACACCAT, the sensor-assay potency score (higher = more potent) rises from -0.169 to 0.145.

Compared with TGGAGGTCAGGTCCACACCCAG, TCGGTCTGCACCCATGGCCAGG is higher in sensor-assay potency score (higher = more potent): -1.98 for the first, -1.71 for the second.

Compared with TCTCCTTGAGCCGCACAGCCTC, TCCCGCTCCACTTTCAACTTGT is higher in sensor-assay potency score (higher = more potent): -1.05 for the first, -0.247 for the second.

Going from AATCCAGCTGTCATCTGCCCTG to TTCTCCTTCTCTGCCAGCTTGG, the sensor-assay potency score (higher = more potent) falls from -0.828 to -1.27.

Target: ETS1
Test: as above
Conditions: shRNA

Going from TAGCAAAGTAGTCATTCTGCAA to TAGCTAATGAAGTAATCCGAGG, the sensor-assay potency score (higher = more potent) falls from -0.233 to -1.48.

Going from TTTTGTCGTAATAGTAGCGTAG to TTTATCAGTGAGTAATTCCAGA, the sensor-assay potency score (higher = more potent) falls from -0.397 to -0.449.

Compared with TTCTTGTTTGATAGCAAAGTAG, ATCTGCACATTCCATATCCGGG is lower in sensor-assay potency score (higher = more potent): -1.22 for the first, -1.42 for the second.

Compared with TTCTGCAAGGTGTCTGTCTGGA, TTTCACATCCTCTTTCTGCAGG is lower in sensor-assay potency score (higher = more potent): 0.532 for the first, -0.259 for the second.

Compared with TTGATATGGTTTCACATCCTCT, TATGCTTTCAAAAGAGTCCTGG is higher in sensor-assay potency score (higher = more potent): -1.06 for the first, 0.343 for the second.

Compared with TGAGACATCATTTCTTTGCTGC, TAGTCCTCTGAGTCGAAGCTGT is lower in sensor-assay potency score (higher = more potent): 0.679 for the first, -0.809 for the second.

Going from TTTGATAGCAAAGTAGTCATTC to TTTTCCGTCTTGATGATGGTGA, the sensor-assay potency score (higher = more potent) rises from -0.303 to -0.268.

First: TTTCTTTGCTGCTTGGAGTTAA
Second: TTCTTTAGTGAAACCACTGAAA
The sensor-assay potency score (higher = more potent) of the first is lower: -0.637 for the first, -0.218 for the second.

First: TGAAAGTAGCTTTTAATGCTTG
Second: AAGACTGACAGGATTTATCAGT
The sensor-assay potency score (higher = more potent) of the first is higher: -0.0896 for the first, -0.516 for the second.
